Laboratory results: PubChem BioAssay (Tox21)
Several values for one entry are separate records, joined by “and”; a condition that tells them apart may be missing. Equal values may be shown once. The source holds several records for some structures; these can differ, active in one and inactive in another. Activity calls are given as the source filed them. Where a call stands in place of a potency, no number is given. Unless noted, the call rests on the fitted dose curve; in most records, active means well fitted curve in the direction sought with a large enough effect in the repeat runs; inconclusive means weak or mixed curves; inactive means no such curve, though single readings can be large; an effect the other way counts as inactive or inconclusive.

Experiments:
[1] = qHTS assay for identifying genotoxic compounds that show differential cytotoxicity against isogenic chicken DT40 cell lines with known DNA damage response pathways - wild type cell line (AID 743012); further: nearly all actives have a fitted effect of over 60% in size; further: potency means the concentration at half of the fitted maximal effect
Procedure, shortened: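 Viability of DNA repair-proficient chicken DT40 cells was assessed by CellTiter-Glo luminescence following 40 h compound exposure at 37 C/5% CO2.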

[2] = qHTS assay for identifying genotoxic compounds that show differential cytotoxicity against isogenic chicken DT40 cell lines with known DNA damage response pathways - Rev3 mutant cell line (AID 743014); further: nearly all actives have a fitted effect of over 55% in size; further: potency means the concentration at half of the fitted maximal effect
[3] = qHTS assay for identifying genotoxic compounds that show differential cytotoxicity against isogenic chicken DT40 cell lines with known DNA damage response pathways - Rad54/Ku70 mutant cell line (AID 743015); further: nearly all actives have a fitted effect of over 60% in size; further: potency means the concentration at half of the fitted maximal effect
[4] = qHTS assay to identify small molecule antagonists of the thyroid receptor (TR) signaling pathway - cell viability counter screen (AID 743064); further: nearly all actives have a fitted effect of over 50% in size; further: potency means the concentration at half of the fitted maximal effect
Procedure, shortened: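 Rat GH3 pituitary tumor cells stably expressing two TR response elements driving luciferase were plated, rested 4 h, then dosed with library compounds and T3 (1 nM final). After 23.5 h at 37 °C, CellTiter-Fluor was added for 30 min and fluorescence recorded.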

[5] = qHTS assay to identify small molecule antagonists of the thyroid receptor (TR) signaling pathway (AID 743065); further: nearly all actives have a fitted effect of over 55% in size; further: potency means the concentration at half of the fitted maximal effect
Procedure, shortened: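 Antagonism measured as loss of luciferase signal in GH3 cells stably carrying a TRE-luciferase reporter, co-treated with compound and T3 (1 nM final) for 23.5 h at 37 C. Viability was read in the same well by CellTiter-Fluor.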

[6] = qHTS assay to identify small molecule antagonists of the estrogen receptor alpha (ER-alpha) signaling pathway - cell viability counter screen (AID 743074; calls by dose curve; further: nearly all actives have a fitted effect of over 45% in size; further: potency means the concentration at half of the fitted maximal effect)
[7] = target: Estrogen receptor (Homo sapiens) (UniProt P03372); experiment: qHTS assay to identify small molecule agonists of the estrogen receptor alpha (ER-alpha) signaling pathway (AID 743075; calls by dose curve; further: potency means the concentration at half of the fitted maximal effect)
[8] = target: Aromatase (Homo sapiens) (UniProt P11511); experiment: qHTS assay to identify aromatase inhibitors (AID 743083); further: nearly all actives have a fitted effect of over 55% in size; further: potency means the concentration at half of the fitted maximal effect
[9] = qHTS assay to identify small molecule antagonists of the androgen receptor (AR) signaling pathway - cell viability counter screen (AID 743033; further: nearly all actives have a fitted effect of over 45% in size; further: potency means the concentration at half of the fitted maximal effect)
[10] = target: Androgen receptor (Homo sapiens) (UniProt P10275); experiment: qHTS assay to identify small molecule agonists of the androgen receptor (AR) signaling pathway using the MDA cell line (AID 743040; further: nearly all actives have a fitted effect of over 20% in size)
Procedure, shortened: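 Stable MMTV-luciferase reporter in MDA-kb2 cells; note the promoter carries GR as well as AR response elements. 16 h compound treatment, 37C, 0% CO2; ONE-Glo luminescence endpoint.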

[11] = qHTS assay to identify small molecule antagonists of the androgen receptor (AR) signaling pathway using the MDA cell line - cell viability counter screen (AID 743041; further: nearly all actives have a fitted effect of over 45% in size)
Procedure, shortened: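 Using the breast carcinoma line MDA-kb2 AR-luc, test chemicals were co-incubated with R1881 for 16 h; CellTiter-Fluor reagent, added at 15.5 h, provided a fluorescence measure of live cells.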

[12] = target: Androgen receptor (Homo sapiens) (UniProt P10275); experiment: qHTS assay to identify small molecule antagonists of the androgen receptor (AR) signaling pathway using the MDA cell line (AID 743042; further: nearly all actives have a fitted effect of over 55% in size; further: potency means the concentration at half of the fitted maximal effect)
Procedure, shortened: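 Antagonist mode: compounds plus R1881 agonist added to MDA-kb2 AR-luc cells, incubated 16 h at 37C. Luciferase reporter luminescence quantified, with multiplexed CellTiter-Fluor readout for cell viability.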

[13] = target: Estrogen receptor (Homo sapiens) (UniProt P03372); experiment: qHTS assay to identify small molecule antagonists of the estrogen receptor alpha (ER-alpha) signaling pathway (AID 743069; active means well fitted curve in the direction sought with a large enough effect in the signal ratio in the repeat runs, not every such curve was filed as active; inconclusive means weak or mixed curves, or effect the other way; inactive means no such curve, though single readings can be large or run the other way; the % refers to the signal ratio; further: potency means the concentration at half of the fitted maximal effect)
Procedure, shortened: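 Fluorescence intensity from a beta-lactamase FRET substrate served as the read-out. Cells: HEK293 with stably integrated ER-alpha-UAS-bla reporter. Agonist 17beta-estradiol was co-added with compounds; incubation 18 hr at 37C, substrate 2 hr at room temperature.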

[14] = qHTS assay to identify small molecule antagonists of the estrogen receptor alpha (ER-alpha) signaling pathway using the BG1 cell line (AID 743080; calls by dose curve;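 further: BG1 cells stimulated with 17beta-estradiol alongside compound; nearly all actives have a fitted effect of over 25% in size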; further: potency means the concentration at half of the fitted maximal effect)
Procedure, shortened: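 Quantitative HTS on the Tox21 10K library: BG1 cells with endogenous ER-alpha and ERE-luciferase reporter, 17beta-estradiol stimulation, 21.5 h compound exposure, luminescence endpoint with parallel fluorescence cytotoxicity counter-read.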

[15] = qHTS assay to identify small molecule antagonists of the estrogen receptor alpha (ER-alpha) signaling pathway using the BG1 cell line - cell viability counter screen (AID 743081);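 further: compound given together with 17beta-estradiol as the ER stimulus; series mostly up to about 70 µM; nearly all actives have a fitted effect of over 45% in size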
[16] = test system: thyroid hormone receptor (rat, GH3 cells); experiment: qHTS assay to identify small molecule agonists of the thyroid receptor (TR) signaling pathway (AID 743066; calls by dose curve)
[17] = target: Estrogen receptor (Homo sapiens) (UniProt P03372); experiment: qHTS assay to identify small molecule agonists of the estrogen receptor alpha (ER-alpha) signaling pathway using the BG1 cell line (AID 743079); further: nearly all actives have a fitted effect of over 20% in size
[18] = target: Androgen receptor (Homo sapiens) (UniProt P10275); experiment: qHTS assay to identify small molecule antagonists of the androgen receptor (AR) signaling pathway (AID 743035; active means well fitted inhibition curve with a large enough effect in the signal ratio in the repeat runs, not every such curve was filed as active; inconclusive means weak or mixed curves, or effect the other way; inactive means no such curve, though single readings can be large or run the other way; the % refers to the signal ratio; further: potency means the concentration at half of the fitted maximal effect)
Procedure, shortened: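 Reporter HEK293 cells were exposed to compounds and R1881 overnight (16 h, 37C); beta-lactamase activity was then quantified by FRET fluorescence.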

Chain of Aromatase (Homo sapiens) (P11511 whole entry, looked up): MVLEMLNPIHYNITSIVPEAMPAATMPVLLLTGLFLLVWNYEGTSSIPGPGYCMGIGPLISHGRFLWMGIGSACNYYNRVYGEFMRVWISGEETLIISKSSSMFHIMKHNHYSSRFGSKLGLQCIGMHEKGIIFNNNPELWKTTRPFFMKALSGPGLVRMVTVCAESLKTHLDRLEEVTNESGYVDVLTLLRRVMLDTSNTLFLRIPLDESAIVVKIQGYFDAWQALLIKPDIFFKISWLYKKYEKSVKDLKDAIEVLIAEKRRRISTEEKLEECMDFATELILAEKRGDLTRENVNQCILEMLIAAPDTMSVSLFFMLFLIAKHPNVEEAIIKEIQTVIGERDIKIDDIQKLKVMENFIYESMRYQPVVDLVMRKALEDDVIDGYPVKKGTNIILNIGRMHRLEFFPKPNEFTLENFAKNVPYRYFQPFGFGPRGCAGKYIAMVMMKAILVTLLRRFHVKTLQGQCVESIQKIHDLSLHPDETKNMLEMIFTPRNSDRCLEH
Chain of Estrogen receptor (Homo sapiens) (P03372 whole entry, looked up): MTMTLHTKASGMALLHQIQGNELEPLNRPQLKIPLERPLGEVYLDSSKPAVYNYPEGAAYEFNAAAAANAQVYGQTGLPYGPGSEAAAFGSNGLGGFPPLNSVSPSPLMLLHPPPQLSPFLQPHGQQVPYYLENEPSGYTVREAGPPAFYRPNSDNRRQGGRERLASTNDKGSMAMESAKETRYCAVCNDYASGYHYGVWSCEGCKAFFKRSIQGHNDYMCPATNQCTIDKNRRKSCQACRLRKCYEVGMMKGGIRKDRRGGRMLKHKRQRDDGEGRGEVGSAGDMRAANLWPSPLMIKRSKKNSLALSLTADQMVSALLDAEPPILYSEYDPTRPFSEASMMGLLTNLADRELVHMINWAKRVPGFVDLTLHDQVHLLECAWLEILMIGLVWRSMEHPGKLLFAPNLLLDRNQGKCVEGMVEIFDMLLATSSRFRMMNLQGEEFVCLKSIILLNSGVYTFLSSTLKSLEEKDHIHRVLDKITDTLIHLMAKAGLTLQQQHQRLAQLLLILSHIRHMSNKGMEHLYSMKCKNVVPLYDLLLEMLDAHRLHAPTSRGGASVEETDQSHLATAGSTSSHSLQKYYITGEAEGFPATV
Chain of Androgen receptor (Homo sapiens) (P10275 whole entry, looked up): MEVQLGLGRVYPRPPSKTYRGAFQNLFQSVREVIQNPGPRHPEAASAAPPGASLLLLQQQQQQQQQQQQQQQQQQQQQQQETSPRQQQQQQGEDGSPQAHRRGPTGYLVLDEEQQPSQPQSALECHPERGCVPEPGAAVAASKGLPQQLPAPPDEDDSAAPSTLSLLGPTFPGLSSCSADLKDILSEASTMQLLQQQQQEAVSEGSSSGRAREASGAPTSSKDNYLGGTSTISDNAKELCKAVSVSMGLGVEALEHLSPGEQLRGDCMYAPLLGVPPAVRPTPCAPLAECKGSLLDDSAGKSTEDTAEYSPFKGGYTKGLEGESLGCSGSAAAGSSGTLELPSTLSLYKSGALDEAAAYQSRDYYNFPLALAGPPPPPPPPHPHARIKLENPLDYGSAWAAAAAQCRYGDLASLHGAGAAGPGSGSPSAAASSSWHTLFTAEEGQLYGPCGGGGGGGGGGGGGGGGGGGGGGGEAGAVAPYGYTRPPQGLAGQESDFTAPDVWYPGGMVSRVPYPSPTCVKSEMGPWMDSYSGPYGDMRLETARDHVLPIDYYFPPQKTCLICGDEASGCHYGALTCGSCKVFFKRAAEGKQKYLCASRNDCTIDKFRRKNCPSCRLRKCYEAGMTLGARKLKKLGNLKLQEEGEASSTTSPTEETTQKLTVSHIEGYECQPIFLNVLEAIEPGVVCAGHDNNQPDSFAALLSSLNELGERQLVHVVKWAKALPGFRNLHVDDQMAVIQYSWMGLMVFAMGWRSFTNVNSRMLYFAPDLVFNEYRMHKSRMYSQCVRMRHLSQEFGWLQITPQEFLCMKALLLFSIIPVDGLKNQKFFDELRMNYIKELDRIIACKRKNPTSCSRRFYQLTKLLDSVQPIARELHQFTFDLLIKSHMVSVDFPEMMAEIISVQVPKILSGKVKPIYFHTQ

| SMILES | Potency [1] | Potency [2] | Potency [3] | Potency [4] | Potency [5] | Potency [6] | Potency [7] | Potency [8] | Potency [9] | Potency [10] | Potency [11] | Potency [12] | Potency [13] | Potency [14] | Potency [15] | Potency [16] | Potency [17] | Potency [18] |
| --- | --- | --- | --- | --- | --- | --- | --- | --- | --- | --- | --- | --- | --- | --- | --- | --- | --- | --- |
| CN1CCN(c2ccccc2/C=C2\SCCN(c3ccc(Cl)c(Cl)c3)C2=O)CC1 | 4.33 µM (active) | 2.73 µM (active) | 5.45 µM (active) | 8.63 µM (active) | 8.63 µM (active) | 43.6 µM (active) | inactive | inactive | – | – | – | – | – | – | – | – | – | – |
| CO[C@H](C(=O)[C@@H](O)[C@@H](C)O)C1Cc2cc3cc(O[C@H]4C[C@@H](O[C@H]5C[C@@H](O)[C@H](O)[C@@H](C)O5)[C@@H](O)[C@@H](C)O4)c(C)c(O)c3c(O)c2C(=O)[C@H]1O[C@H]1C[C@@H](O[C@H]2C[C@@H](O[C@H]3C[C@](C)(O)[C@H](O)[C@@H](C)O3)[C@H](O)[C@@H](C)O2)[C@H](O)[C@@H](C)O1 (stereo not given in full) | 94.4 nM (active) and 47.3 nM (active) | 84.1 nM (active) and 37.6 nM (active) | 75 nM (active) and 33.5 nM (active) | – | 335 nM (active) and 237 nM (active) | inactive | inactive | 841 nM (active) and 668 nM (active) | inactive | inactive | inactive | 473 nM (active) and 266 nM (active) | 301 nM [inconclusive] (active) and 190 nM [inconclusive] (active) | 266 nM (active) and 335 nM (active) | inactive | – | – | – |
| CCC(NC(C)C)C(O)c1ccc(O)c(O)c1 (stereo not given) | inactive | inactive | inactive | inactive | inactive | inactive | – | inactive | inactive | – | inactive | – | – | – | inactive | inactive | – | – |
| CCCCCCOC(=O)c1cccnc1 | inactive | inactive | inactive | inactive | inactive | – | inactive | inactive | inactive | – | inactive | – | inactive | – | inactive | inactive | inactive | – |
| N[C@H](C(=O)O)[C@@H]1CC(Cl)=NO1 | 2.66 µM (active) | 2.66 µM (active) | – | 5.96 µM (active) | 2.98 µM (active) | inactive | inactive | – | – | – | inactive | – | – | inactive | inactive | inactive | inactive | – |
| C=C1C(CCl)(CCl)C2(Cl)C(Cl)C(Cl)C1(Cl)C2(Cl)Cl (stereo not given) | 4.73 µM (active) and 30.3 µM (active) | 2.98 µM (active) and 4.28 µM (active) | 5.96 µM (active) and 17 µM (active) | – | 5.31 µM (active) and 48 µM (active) | 23.9 µM (active) | – | 29.8 µM (active) and 60.4 µM (active) | inactive and 54.3 µM (active) | inactive | inactive | 26.6 µM (active) | – | – | inactive | inactive | – | 34.3 µM (active) |
| CCCCCCCCCCCCCCCCC(C(=O)O)C(O)(CC(=O)O)C(=O)O (stereo not given) | inactive | inactive | inactive | 26.6 µM (active) | 26.6 µM (active) | 26.8 µM (active) | – | inactive | inactive | inactive | inactive | inactive | – | inactive | inactive | – | inactive | – |
| O=C1OC(O)C(C(Cl)Cl)=C1Cl (stereo not given) | 17.8 µM (active) | 1.26 µM (active) | 19.9 µM (active) | 31.6 µM (active) | – | inactive | – | – | 22.5 µM (active) | – | inactive | – | – | inactive | inactive | inactive | inactive | – |
| CC(Cc1ccc(O)c(O)c1)C(C)Cc1ccc(O)c(O)c1 (stereo not given) | – | 30.6 µM (active) | 15.4 µM (active) | – | – | – | 17.4 nM [inconclusive] (active) | inactive | inactive | – | inactive | – | 54.9 µM [inconclusive] (active) | inactive | inactive | inactive | – | – |
| C=C(Nc1ccc(OCC)cc1)Nc1ccc(OCC)cc1 | – | – | 23.7 µM (active) | inactive | inactive | inactive | inactive | inactive | inactive | – | inactive | – | inactive | – | inactive | inactive | inactive | – |
| SC1CCCCC1 | – | inactive | inactive | inactive | inactive | inactive | – | inactive | inactive | – | inactive | – | – | – | inactive | inactive | – | – |
| NCC1CCC(C(=O)O)CC1 (stereo not given) | inactive | – | inactive | inactive | inactive | inactive | inactive | inactive | – | – | inactive | – | inactive | inactive | inactive | inactive | inactive | – |
